From PubChem
Giardia FBPA inh: Giardia lamblia aldolase inhibition | A8B2U2 | actives 0.71% (n = 290,000) | Potency, µM (doses to about 59.6 µM), inactives show top-dose activity, negative = inhibition, most hits filed as inhibitors | AID 2451 | purified Giardia FBPA; further: potency means the concentration at half of the fitted maximal effect; on the % scale 0 is the no-effect control and ±100 the full control effect; nearly all actives have a fitted effect of over 55% in size
Target sequence (A8B2U2 whole entry, looked up): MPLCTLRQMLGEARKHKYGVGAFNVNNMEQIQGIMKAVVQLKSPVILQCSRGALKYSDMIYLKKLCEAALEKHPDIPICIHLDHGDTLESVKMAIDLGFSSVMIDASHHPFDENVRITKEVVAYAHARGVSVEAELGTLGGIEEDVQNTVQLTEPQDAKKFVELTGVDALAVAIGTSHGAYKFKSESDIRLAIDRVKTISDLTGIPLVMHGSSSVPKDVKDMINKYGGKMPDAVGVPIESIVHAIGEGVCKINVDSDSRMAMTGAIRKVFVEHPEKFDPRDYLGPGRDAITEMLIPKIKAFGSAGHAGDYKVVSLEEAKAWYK
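Giardia FBPA (40 nM reagent) was preincubated 10 min at RT with compound (up to 57.5 uM final), then substrate plus GAPDH/TPI/NAD/arsenate coupling system with diaphorase/resazurin was added; resorufin fluorescence (525/598 nm) was read after 20 min.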
Pf growth 96h: P. falciparum growth inhibition at 96 hour, primary screen for plastid delayed-death inhibitors; P. falciparum luciferase reporter growth, 96 h; Potency, µM (doses to about 28.7 µM), for inactives: top-dose activity change, negative = inhibition, hits mostly inhibitors; actives 6.9% (n = 320,000); AID 504834; further: potency means the concentration at half of the fitted maximal effect; on the % scale 0 is the no-effect control and ±100 the full control effect
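Luminescence readout: decreased luciferase signal marks inhibited growth of reporter-expressing P. falciparum in infected red cells (2% hematocrit, 0.05% parasitemia final), exposed to compound two generations (96 h, 37 C, 5% CO2).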
Cycloheximide cs: affects cycloheximide protein synthesis inhibition readout, counter-screen; actives 12% (n = 300,000); max response, %; cell reporter, cycloheximide protein synthesis inhibition counterscreen; AID 2314; in the data active means max response mostly above about 13%, no sharp cut-off; inactive means mostly below about 14%; further: read at 38.3 µM for the half of the compounds with a filed dose; 0% is about no effect
NS1 inh: blocks influenza NS1 protein function | Potency, µM (doses to about 46.1 µM), for inactives: at the top dose activity, positive = more growth | AID 2326 | actives 0.4% (n = 270,000); calls by dose curve; further: potency means the concentration at half of the fitted maximal effect; actives are rising curves; nearly all actives have a fitted effect of over 50% in size
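A cell-based growth assay was used: compounds that relieve NS1-induced slow growth of budding yeast raise OD600. Assay medium was yeast nitrogen base with ammonium sulphate and -URA supplement, pH 6.0, with 2% galactose.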
Pf growth 48h: inhibits P. falciparum growth in the first generation, 48 h | AID 504832 | P. falciparum luciferase growth in erythrocytes, 48 h | Potency, µM (highest dose often 28.7 µM), for inactives: top-dose activity change, negative = inhibition, usual class: inhibitors | actives 5.9% (n = 310,000); further: potency means the concentration at half of the fitted maximal effect; on the % scale 0 is the no-effect control and ±100 the full control effect
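Here the parasites carry a stable luciferase gene and grow inside erythrocytes in Albumax-based RPMI medium with compound for one erythrocytic cycle. Activity is scored as loss of luminescent signal.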
Shiga toxin inh: Shiga toxin inhibition; Vero cells, Shiga toxin protein synthesis inhibition reporter; inhibition, % at 38.7 µM; actives 9.2% (n = 290,000); in the data active means inhibition mostly above about 28%, no sharp cut-off; inactive means mostly below about 43%; further: 0% is about no effect
The depositor's hits bear a star; u = inconclusive; x = no result shown; [ ] = dose if it differs, or a comment. The list is not random: actives were taken first. Their share in the collection is about 21%. Unless noted, the call rests on the fitted dose curve; in most records, active means well fitted curve in the direction sought with a large enough effect; inconclusive means small, poorly fitted or top-dose-only effect, or another doubt; inactive means no such curve, though single readings can be large; an effect the other way counts as inactive or inconclusive.

SMILES | Giardia FBPA inh | Pf growth 96h | Cycloheximide cs | NS1 inh | Pf growth 48h | Shiga toxin inh
CCOC(=O)N1CCN(S(=O)(=O)N2CCCC(C(=O)NC(C)c3ccccc3)C2)CC1 (stereo not given) | x | u | 2 | -20% | 21% | -5
COc1cccc(Cn2c(=O)c(-c3cc(F)cc(F)c3)nc3cnc(N4CCNCC4)nc32)c1 | 6% | x | x | x | x | x
Cc1nc2cc([N+](=O)[O-])ccc2c(=O)n1-c1ccc(Br)cc1 | 9% | 13µM* | -2 | -9% | 13% | 2
CC(C)c1ccc(NC(=O)C2CCN(S(=O)(=O)c3ccc4c(c3)C(C)(C)C(=O)N4C)CC2)cc1 | -7% | -20% | -4 | 3% | u | -11
CCOc1ccc(C(=O)Nc2ccc(C(=O)N3CCOCC3)cc2)c(OCC)c1 | x | 41% | -2 | 5% | -5% | -24
CCC(C(=O)NC1CCCCCC1)n1nc(C)c2c(C)n(-c3ccccc3)nc2c1=O (stereo not given) | x | 10µM* | 16 | 2% | u | 32
CCCCn1c(N)c(N(CCOC)C(=O)c2ccc(-c3cccc(C(F)(F)F)c3)o2)c(=O)[nH]c1=O | x | 7.4µM* | x | x | 13µM* | x
Cc1nc2nc(SCC(=O)NCCCN3CCCC(C)C3)nn2c(C)c1Cc1ccccc1Cl (stereo not given) | 6% | 31% | -3 | -5% | 13µM* | -5
O=C(Nc1cccnc1)c1ccc(Cl)c(S(=O)(=O)N2CCOCC2)c1 | 3% | -23% | -5 | -5% | -26% | -8
O=C(CN(C(=O)c1csnn1)c1ccccc1Cl)NCCc1ccccc1 | 6% | 12% | -5 | 3% | 5% | 4
O=C(O)c1ccc2c(c1)C(=O)N([C@H](Cc1ccc(F)cc1)C(=O)O)C2=O | 10% | 19% | 5 | x | u | 15
COc1cccc(NC(=O)c2nc(SC)ncc2Cl)c1 | -5% | -23% | 9 | -3% | 7% | 29
Cc1ccc(S(=O)(=O)N2CCC(C(=O)NCc3ccccc3Cl)CC2)cc1 | 7% | 10µM* | -2 | -3% | x | 4
CSc1ccc(-c2nc(CN3CCCCC3c3cccnc3)c(C)o2)cc1 (stereo not given) | 0% | -26% | -1 | -3% | 8.3µM* | 15
Cn1c(SCc2ccccc2Cl)nnc1-c1cnccn1 | 1% | 27% | 24* | -19% | 54% | 133*
COc1ccc(-n2nc(C)c3c(=O)c4c([nH]c32)CCCC4)cc1 | -7% | u | 2 | -1% | -19% | -1
CCOc1ccc(NC(=O)CN(C)C(=O)c2cc(S(=O)(=O)N(C)C)ccc2N2CCCC2)cc1OCC | x | -19% | x | x | 10µM* | x
O=C(Nc1ccc(Br)cc1)C1C2C=CC3(O2)C1C(=O)N(CCN1CCOCC1)C3C(=O)NC1CCCCC1 (stereo not given) | 5% | 10µM* | -10 | -7% | 1% | -19
COc1cc(C2NC(=O)NC(C)=C2C(=O)OC2CCC(C)CC2)ccc1O (stereo not given) | -3% | 2.6µM* | -4 | 13% | 12µM* | -16
CC1=C(C(=O)NC(C)c2ccc3c(c2)OCCO3)C2(CCC(C)CC2)OC1=O (stereo not given) | -6% | 10µM* | -3 | -12% | u | -4
CCN(c1ccccc1)S(=O)(=O)c1ccc(NC(=S)NC(=O)c2cccs2)cc1 | -1% | u | 17 | 22% | u | 30*
CCN(CC)C1=CC(=[N+]2CCCC2)CC(C)(C)C1 | -1% | 0.37µM* | -6 | 2% | 1.3µM* | -22
Cc1sc(NC(=O)COc2ccccc2)c(C#N)c1C | -8% | 24% | 41* | x | 109% | 96*
COCCCNC(=O)Cc1c(C)c2c(cc(C)c3c(C(C)(C)C)coc32)oc1=O | 8% | 32% | 2 | 9% | 49% | 7
CC(=O)N1N=C(c2cccc([N+](=O)[O-])c2)OC1c1ccc(Br)cc1 (stereo not given) | -1% | 19% | -3 | -4% | 8% | -5
SMILES | Giardia FBPA inh | Pf growth 96h | Cycloheximide cs | NS1 inh | Pf growth 48h | Shiga toxin inh
Cc1ccc(NC2=CC(=O)CC(c3ccccc3)C2)cc1 (stereo not given) | 6% | u | -2 | -3% | u | -2
Cc1ccc(S(=O)(=O)N2CCCC(C(=O)Nc3ccc(NC(=O)c4ccccn4)cc3)C2)cc1 (stereo not given) | -1% | x | 9.1* | 1% | u | 20
CC1=CC(=O)C2=C(C)C[C@@H]3OC(=O)[C@@H](C)[C@H]3C=C12 | -3% | x | x | x | x | x
CCOC(=O)C1CCN(C(=O)COC(=O)C2CCN(S(=O)(=O)c3ccc(C)c(C)c3)CC2)CC1 | x | 43% | x | x | 38% | x
COc1ccccc1N1CCN(S(=O)(=O)c2ccc(-n3cnnn3)c(C)c2)CC1 | 2% | 1.7µM* | -1 | 6% | -4% | -7
COC(=O)C(Cc1ccc(OC(=O)c2ccc(Cl)cc2)cc1)N1Cc2ccccc2C1=O (stereo not given) | -4% | 170% | 44* | -22% | 79% | 126*
COc1ccc(-c2csc(NC(=O)C3CC(=O)N(Cc4ccccc4)C3)n2)cc1OC (stereo not given) | x | u | 1 | 11% | u | 14
COc1cc(/C=N/NC(=O)c2cccnc2)ccc1OS(=O)(=O)c1cc(C)ccc1C | 0% | u | 17* | 11% | u | 6
O=C(COc1ccccc1)N1CCN(c2nnc(-c3ccccc3)c3ccccc23)CC1 | -1% | 10µM* | -5 | -42% | u | -17
CSc1ccc(S(=O)(=O)N2CCC(C(=O)NCc3ccccn3)CC2)cc1 | 18% | 12µM* | -1 | -6% | -7% | 12
CC1(NC(=O)c2cc(Cl)nc3ccccc23)CCS(=O)(=O)C1 (stereo not given) | x | 0% | x | x | 8% | x
Cn1cnnc1SCC(=O)Nc1ccc(OCc2ccccc2)cc1 | 1% | 113% | 48* | x | 72% | 90*
Clc1ccc(-c2c[nH]c3ccccc23)nn1 | -4% | 39% | 5 | 4% | -50%[1.15 µM] | 50
Cc1ccc(NC(=O)CN(Cc2ccco2)Cc2ccccc2O)cc1C | 2% | u | 26* | -19% | u | 59*
CCOC(=O)c1cnc2ccc(OC)cc2c1NCCc1ccc(OC)c(OC)c1 | 3% | u | -3 | 0% | 2.6µM* | -14
CCN(CC(=O)Nc1cccc(S(=O)(=O)N(C)c2ccccc2)c1)Cc1ccccc1 | x | 10µM* | x | x | u | x
COc1cc(SC)ccc1C(=O)Nc1nc2ccccc2[nH]1 | -18% | 0.17µM* | -12 | -22% | u | -23
CCOc1ccc(NC(=O)CSc2ccc3nnc(-c4ccccn4)n3n2)cc1 | 3% | u | -2 | 10% | u | -9
